Consider 55 compounds from ChEMBL document CHEMBL4513216, “Probing the Open Global Health Chemical Diversity Library for Multistage-Active Starting Points for Next-Generation Antimalarials” (ACS Infect Dis, 2020).

Screen size: about 69,000 compounds; about 8,600 (12%) showed an effect of 50% or more. The list comes from a sample in which strong results are over-represented; it also holds similar structures and randomly drawn compounds.

This experiment has as its system Plasmodium berghei. The experiment can be described thus: Screen against P. berghei liver stage (PbLuc), transformed with Luciferase, at 10uM. Conditions: tested at 10 uM. Format: functional, HepG2.
In the case of `CN(Cc1cc(C(C)(C)C)n[nH]1)C(=O)c1ccc2nccn2c1`, the INHIBITION worked out at 48.3%.

With `CCCNC(=O)CCNC1CSCCc2ccccc21` (stereo not given), the INHIBITION is 76.9%. Consider `Cn1cccc1C(=O)N1CC[C@@H]2[C@@H]1CC(=O)N2CC1CCOCC1`, for which the INHIBITION is 51.2%. As to `Cc1nc2cc(O)nn2c(C)c1CCC(=O)NCCc1nccn1C`, the INHIBITION came out at 30.6%. Then `Cc1cc(C)nc(N2CCC(C(=O)Nc3n[nH]c(CC(C)C)n3)CC2)n1`, with 4.93%; and `O=C(CN1CCOC(CNc2cccnn2)C1)NCc1ccccn1` (stereo not given), with 23.5%; and `Cc1cccc(C(=O)N2CCC(C(=O)c3cc(F)ccc3F)CC2)n1`, with 11.6%. Then `CNC(=O)C1CCN(C(=O)c2coc(COc3ccc(OC)cc3)n2)C1` (stereo not given), with -66.3%; and `CN1CCCC(c2cccc(CCC(=O)NCc3ccccn3)n2)C1` (stereo not given), with 3.91%.

Turning to `CCCOc1ccccc1CN[C@@H]1CCC[C@H]1Cc1cc(C)no1`, the INHIBITION was found to be 54.5%.

With `Cc1ccsc1CN1CCC(c2nnc(Cn3cccn3)n2C)CC1`, the INHIBITION was found to be 25.4%.

Turning to `c1cc(C2CCN(c3cnccn3)CC2)ccn1`, the INHIBITION is recorded as 18.4%. As for `Cc1nc(N2CCCC2)nc2c1CCN(Cc1ccco1)CC2`, the figure is 15.1%. Then `Cc1ccc(-c2ccnc(N(C)CC3CCCO3)n2)c(C)n1` (stereo not given), with 47.4%; and `CCC(CN1CCCC1)NC(=O)Cc1c(C)[nH]c2c(C)cc(C)cc12` (stereo not given), with 41.2%; and `CCN1CCN(Cc2nc(CCc3ccccc3)n[nH]2)CC1`, with 56.5%. Then `CC(=O)N1CCC2(CCN(Cc3ccccn3)C2=O)C1` (stereo not given), with -20.1%; and `Cc1nc2ccc(Cl)cn2c1CN1CCN(S(=O)(=O)N2CCCC2)CC1`, with 57.55%. `Nc1nc(N)c2c(n1)OC1(CCCN(Cc3nccs3)CC1)C2` (stereo not given): the INHIBITION amounted to 10.25%.

For `CC(C)Sc1ncccc1C(=O)NCc1ccc(CS(C)(=O)=O)cc1`, the INHIBITION is 14.4%. Regarding `O=C(CO)N1CCCC2(CCC(=O)N(CC3CC3)C2)C1` (stereo not given), the INHIBITION was determined as 33%.

As to `CC(C)CNc1c(NCc2ccco2)c(=O)c1=O`, the INHIBITION is -4.28%. As for `Cc1cnn(CC(C)NCC(=O)Nc2ccc(Cl)cn2)c1` (stereo not given), the figure is -100%; as for `CCn1nc(NC(=O)Cn2ccc(C(C)=O)n2)c2ccccc21`, 7.38%.

For the compound `Cc1nc(CN2C(=O)COC3(CCN(C)CC3)C2C)cs1` (stereo not given), the INHIBITION is listed as 8.03%. Then `Cc1ccc(-c2nc(CN(Cc3cccs3)C3CCS(=O)(=O)C3)cs2)o1` (stereo not given), with 87.6%.

Turning to `COCC(=O)N1CC(c2n[nH]cc2C)C1`, the INHIBITION came to -41.1%.

`CC(C)CNC(=O)c1nnsc1-c1ccccc1`: the INHIBITION was 2.69%. For the compound `O=C1CC2(CCSC2)C(=O)N1Cc1coc(-c2cccc(F)c2)n1` (stereo not given), the INHIBITION is 3.03%. Then `Cc1cnc(C2(C)CCN(Cc3cscn3)CC2)s1`, with -6.92%.

With `c1ccc(Cc2noc(CN3CCc4cncnc4C3)n2)cc1`, the INHIBITION is on record as 19.6%. As to `CSCC(=O)N1CCc2c(cnc(C)c2-c2noc(-c3ccco3)n2)C1`, the INHIBITION was 33%. As for `c1nc(N2CCCC2Cn2cncn2)c2sccc2n1` (stereo not given), the figure is 10.65%. As for `CCSc1ncc(CN2CC[C@@](O)(COC)C(C)(C)C2)cn1`, the INHIBITION stood at 43.5%. As for `CCc1cc(NCC(O)CN2CCCC2)ncn1` (stereo not given), the INHIBITION is reported as 18.5%.

On to `O=C(N1CCCC1)N1CC[C@H]2OCC[C@@]2(COc2ncccc2F)C1`, for which the INHIBITION is given as 4.1%. As to `Cc1cc(C)n(C2CCCN(C(=O)CCOc3cccc(F)c3)C2)n1` (stereo not given), the INHIBITION is recorded as -25.9%. As for `CC(CNC(=O)N1CCN(Cc2ccon2)CC1)N(C)C1CC1` (stereo not given), the INHIBITION worked out at 4.62%. With `CS(=O)(=O)CCCC(=O)Nc1cc(Cl)c(Cl)cn1`, the INHIBITION came to 15.7%.

On to `O=C(Cc1ccccc1)N1CCC2(CC(=O)N(c3cccc(F)c3)C2)C1` (stereo not given), for which the INHIBITION is 5.65%.

For `O=C(NC1CCCN(Cc2c(F)cccc2F)C1)c1cnccn1` (stereo not given), the INHIBITION turned out to be 23.7%. Regarding `CC(=O)NCCc1cc2nc(-c3ccncc3)ccn2n1`, the INHIBITION is 14.105%. As for `Cc1nn(CN(Cc2ccsc2)C2CC2)c(=O)c2noc(C)c12`, the figure is 63.8%.

In the case of `COCCN1CCn2cc(CNC(=O)C3CCC3)nc2C1`, the INHIBITION is -10.3%. As for `Cc1nc(Nc2ncc(C)s2)cc(C2CCCN2S(C)(=O)=O)n1` (stereo not given), the figure is 50.8%.

For the compound `O=C(c1ccco1)N1C[C@H]2CCCN(Cc3nccs3)[C@H]2C1`, the INHIBITION turned out to be 1.71%. As to `CCOc1ncccc1NC(=O)c1cc(C)sc1C`, the INHIBITION was -8.66%. `COCC(=O)Nc1ccnn1-c1ccc(Cl)cc1`: the INHIBITION is 64.3%.

Take `Cc1cc(Nc2cnccn2)cc(C2CCCN2)n1` (stereo not given): the INHIBITION is 21.7%. Consider `Cc1cc(C(=O)N2CCN(C(=O)CCC3CCCCC3)CC2)n(C)n1`, for which the INHIBITION is 56.5%. With `O=C(NCc1cccs1)[C@@H]1CC[C@@H]2[C@@H](CCN2c2ncccn2)O1`, the INHIBITION is recorded as 3.25%. Turning to `CC(=O)N1CCN(C(=O)NC(C)C)CC2(CC(=O)N(C)C2)C1` (stereo not given), the INHIBITION is given as -3.52%. Regarding `CCCn1ncc2c(C(=O)Nc3n[nH]c(SC)n3)cc(C3CC3)nc21`, the INHIBITION is recorded as 53%. Then `COc1ccc(C(=O)N2CCCC(NC(=O)C(C)C)C2)c(O)c1` (stereo not given), with -9.19%; and `O=C(O)C1CN(c2cncc(Cc3ccccc3)n2)C1`, with 8.35%.
